Results published in ChEMBL document CHEMBL3433997, “St. Jude Leishmania screening dataset” (2016).

Tests used:
Type in all cases: functional
[1] = target: Solute carrier family 2, facilitated glucose transporter member 1 (Homo sapiens) (UniProt P11166); assay: ST_JUDE_LEISH: Cytotoxicity at 2uM final concentration against transgenic Leishmania Mexicana promastigotes LmGLUT1 that are glucose transport deficient and complemented with the human glucose transporter GLUT1. Activity is measured by DNA content using SYBR green in vitro
[2] = target: Hexose transporter 1 (Plasmodium falciparum) (UniProt O97467); assay: ST_JUDE_LEISH: Cytotoxicity at 2uM final concentration against transgenic Leishmania Mexicana promastigotes LmPfHT that are glucose transport deficient and complemented with the Plasmodium falciparum hexose transporter. Activity is measured by DNA content using SYBR green in vitro
[3] = target: Glucose transporter (Leishmania mexicana) (UniProt O61059); assay: ST_JUDE_LEISH: Cytotoxicity at 2uM final concentration against transgenic Leishmania Mexicana promastigotes LmGT2 that are glucose transport deficient and complemented with the L. Mexicana glucose transporter 2. Activity is measured by DNA content using SYBR green in vitro

Solute carrier family 2, facilitated glucose transporter member 1 (Homo sapiens), sequence (P11166 whole entry): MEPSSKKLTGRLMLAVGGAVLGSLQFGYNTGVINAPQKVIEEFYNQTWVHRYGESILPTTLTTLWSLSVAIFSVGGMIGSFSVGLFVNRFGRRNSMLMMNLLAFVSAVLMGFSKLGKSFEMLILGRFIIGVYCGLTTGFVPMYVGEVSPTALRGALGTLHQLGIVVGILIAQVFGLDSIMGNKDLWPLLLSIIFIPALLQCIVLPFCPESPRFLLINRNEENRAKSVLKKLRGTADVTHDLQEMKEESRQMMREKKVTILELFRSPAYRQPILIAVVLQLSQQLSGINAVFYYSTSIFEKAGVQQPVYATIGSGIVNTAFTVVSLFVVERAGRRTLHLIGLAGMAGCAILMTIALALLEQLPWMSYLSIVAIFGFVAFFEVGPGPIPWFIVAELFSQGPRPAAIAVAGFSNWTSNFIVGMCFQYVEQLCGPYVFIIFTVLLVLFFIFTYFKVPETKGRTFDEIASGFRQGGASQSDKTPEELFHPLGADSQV

COc1ccccc1CCNc1nc(C)cc(N[C@@H](CC(C)C)C(=O)NCc2cccc(F)c2)n1
inhibition [1]: 9.56%
inhibition [2]: 8.52%
inhibition [3]: 8.86%

CN1CCC(NCc2ccc(-c3ccc(S(=O)(=O)NC4CCC4)s3)cc2)CC1
inhibition [1]: 3.46%
inhibition [2]: 1.25%
inhibition [3]: 0.74%

CCC(=O)Nc1nnc(Cc2ccc(OC)c(OC)c2)s1
inhibition [1]: 9.1%
inhibition [2]: 10.1%
inhibition [3]: 6.69%

CCN(CC)CCN(Cc1ccc(-c2ccc(C(F)(F)F)cc2)cc1)C(=O)Cn1c(CCc2cccc(F)c2F)nc(=O)c2cc(C)ccc21
inhibition [1]: 5.28%
inhibition [2]: 9.2%
inhibition [3]: 7.16%

O=S(=O)(NC1CCN(c2ccnc3cc(Cl)ccc23)C1)c1ccc(C(F)(F)F)cc1 (stereo not drawn)
inhibition [1]: 1.91%
inhibition [2]: 1.67%
inhibition [3]: 0.45%

O=C(Nc1ccc(N2CCN(Cc3cccc(F)c3)CC2)cc1)c1cccs1
inhibition [1]: 3.08%
inhibition [2]: 2.27%
inhibition [3]: 4.59%

Cc1cc2c(cc1C(F)(F)F)N(C(=O)Nc1ccc(C(=O)NCCN3CCCC3)cc1)CC2
inhibition [1]: 1.29%
inhibition [2]: 1.86%
inhibition [3]: -0.08%

CCC(C)NS(=O)(=O)c1ccc2nc(Nc3cccc(SC)c3)n(C(C)C(C)C)c2c1 (stereo not drawn)
inhibition [1]: 3.91%
inhibition [2]: 4.3%
inhibition [3]: 3.8%

CCOC(=O)CC[C@@H](NC(=O)c1ccc(NCc2ccc3ccc4nc(C)[nH]c(=O)c4c3c2)cc1F)C(=O)N[C@@H](Cc1c[nH]c2ccccc12)C(=O)OCC
inhibition [1]: 1.56%
inhibition [2]: 1.89%
inhibition [3]: 3.35%

c1ccc2c(c1)cc(CNCCCN1CCN(CCCNCc3cc4ccccc4c4ccccc34)CC1)c1ccccc12
inhibition [1]: -0.37%
inhibition [2]: 0.84%
inhibition [3]: -0.41%

Cc1oc(-c2cccc(Oc3ccccc3)c2)nc1CN(Cc1cnn(C)c1)C(C)C
inhibition [1]: 1.56%
inhibition [2]: 1.15%
inhibition [3]: 1.83%
